This passage reports activation results from PubChem BioAssay (NCATS).

Where “and” joins values, the source holds several entries; their conditions need not be identical. Equal entries are not always repeated. Inconclusive results are not listed. Unmarked numbers belong to inactive results. The call rests on the fitted dose curve.

Sequence of Bile acid receptor (Homo sapiens) (Q96RI1 whole entry, looked up): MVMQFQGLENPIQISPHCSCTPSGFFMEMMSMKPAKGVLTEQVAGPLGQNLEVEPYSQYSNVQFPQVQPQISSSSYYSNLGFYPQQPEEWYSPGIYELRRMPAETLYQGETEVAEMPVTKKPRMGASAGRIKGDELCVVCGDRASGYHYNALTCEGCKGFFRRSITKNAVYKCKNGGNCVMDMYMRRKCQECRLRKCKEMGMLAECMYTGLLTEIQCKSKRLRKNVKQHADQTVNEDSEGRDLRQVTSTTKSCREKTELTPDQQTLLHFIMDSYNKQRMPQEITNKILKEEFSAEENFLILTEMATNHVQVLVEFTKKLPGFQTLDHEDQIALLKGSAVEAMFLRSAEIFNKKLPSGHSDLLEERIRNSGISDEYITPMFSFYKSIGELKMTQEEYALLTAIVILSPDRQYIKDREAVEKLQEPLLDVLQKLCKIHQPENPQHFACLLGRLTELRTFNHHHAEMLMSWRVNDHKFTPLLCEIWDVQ

The target in the assay is Bile acid receptor (Homo sapiens) (UniProt Q96RI1). Kind of assay: qHTS assay for small molecule agonists of farnesoid X receptor signaling (AID 588527).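 Further: series mostly up to about 77 µM; 0% = vehicle basal and 100% = reference agonist.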 Particulars: HEK293T FXR-UAS-bla, beta-lactamase ratio, 16 h; activation: stronger effect = higher value. The procedure, abridged:
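FXR-UAS-bla HEK293T cells (10% dialyzed FBS) preincubated 5-7 h at 37 C, then compounds at up to 92 uM for 16 h at 37 C. CCF4 beta-lactamase read-out after 2 h RT. Normalized to chenodeoxycholic acid (100 uM) and DMSO; Hill fit gave EC50 and efficacy.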
With `Oc1c(Cl)cc(Cl)c(Cl)c1Cl`, the activation is -1.79% and -2.07%.

Regarding `CCCCCCCOC(=O)c1ccccc1C(=O)OCCCCCCC`, the activation is -0.976%.

In the case of `C1OCOCO1`, the activation is -0.63%.

With `CCCCCCCCCCCCCCCCN(C)C`, the activation is 3.83%.

`C=CCCCCCCC=C`: the activation was -0.711%.

Take `CCCCOC(=O)[C@@H](C)Oc1ccc(Oc2ccc(C(F)(F)F)cn2)cc1`: the activation is -2.63%.

For the compound `CC(=O)CC(=O)Nc1ccccc1`, the activation was 0.0824% and -0.252%.

With `CSc1ccc(Cl)cc1`, the activation is -0.0441%.

In the case of `O=S(=O)(O)c1ccc(N=Nc2cc(S(=O)(=O)O)c3ccccc3c2O)c2ccccc12`, the activation is 2.06%.

Regarding `Cc1ccc(CO)cc1`, the activation was -3.46%.

`Cc1cc(C)cc([N+](=O)[O-])c1`: the activation is -0.797%.

With `Nc1c(Cl)cc(Cl)cc1Cl`, the activation is 0.611%.

Take `COC(=O)c1c(Cl)nn(C)c1S(=O)(=O)NC(=O)Nc1nc(OC)cc(OC)n1`: the activation is 3.79%.

Consider `CCCCC`, for which the activation was -0.0908%.

For `CCCCCCCCCCCCCCCO`, the activation is -2.39%.

Take `CCOC(=O)NCCOc1ccc(Oc2ccccc2)cc1`: the activation was 2.99%.

Turning to `CC(C)=CCC/C(C)=C\CO`, the activation is -0.74%.

On to `C#CCOC(=O)[C@@H](C)Oc1ccc(Oc2ncc(Cl)cc2F)cc1`, for which the activation was -1.83%.

With `NC(=O)Nc1nc2ccccc2[nH]1`, the activation was -1.18%.

Consider `CCCC[O][Al]([O]CCCC)[O]CCCC`, for which the activation is 1.48%.

Turning to `C=CC(=O)CC`, the activation is 3.81%.

As for `C[Si]1(C)O[Si](C)(C)O[Si](C)(C)O1`, the activation was -0.282%.

As to `CNc1nc(=O)n(C2CCCCC2)c(=O)n1C`, the activation was -6.04%.

Turning to `C[Si](C)(Cl)[Si](C)(C)Cl`, the activation is 0.0904%.

On to `O=C(O)c1ccccc1Cl`, for which the activation is 1.39%.

As for `CC(C)CCC[C@@H](C)[C@H]1CC[C@H]2[C@@H]3CC=C4C[C@@H](O)CC[C@]4(C)[C@H]3CC[C@]12C`, the activation was 0.612%.

On to `CCCCCCCCCCCCCCCCCC(=O)OC[C@@H](O)[C@H]1OC[C@H](O)[C@H]1O`, for which the activation is 5.18%.

In the case of `CC1(C)C(=O)N(Br)C(=O)N1Br`, the activation was 1.27%.

On to `CCCCCCc1ccc(-c2ccc(C#N)cc2)cc1`, for which the activation is -1.9%.

In the case of `Cn1sccc1=O`, the activation is 1.01%.

As to `CC(COCC(C)OC(=O)c1ccccc1)OC(=O)c1ccccc1` (stereo not given), the activation is 3.09%.

With `O=C(O)c1ccc(O)cc1O`, the activation is 1.07% and -1.82%.

Take `NCCCCCCCCCCC(=O)O`: the activation is 1.65%.

Take `OCl`: the activation is 1.09%.

Regarding `COC(=O)c1ccccc1S(=O)(=O)NC(=O)Nc1nc(OC(F)F)cc(OC(F)F)n1`, the activation was 2.12%.

With `BrC1CCC(Br)C(Br)CCC(Br)C(Br)CCC1Br` (stereo not given), the activation is 3.55%.

In the case of `NN(c1ccccc1)c1ccccc1`, the activation was -1.98%.

On to `O=C(O)CCSSCCC(=O)O`, for which the activation is -1.56%.

Consider `O=C1OC(=O)c2c(Cl)c(Cl)c(Cl)c(Cl)c21`, for which the activation was -0.745% and 3.66%.

For the compound `C/C=C1\CC2C=CC1C2` (stereo not given), the activation is 0.0193%.
